According to PubChem BioAssay (EPA / NIEHS):
Values joined by “and” are separate entries in the source; they are usually repeats but may differ in a detail not shown here. Equal entries are not always repeated. Inconclusive results are not listed. Where a structure was tested more than once in an assay, its records may differ in their call. Active and inactive are the calls of the source. The calls were made as follows: active = hit-call score of the fitted dose curve at least 0.9, where 1 is the maximum; inconclusive = response in the unintended direction; inactive = score below 0.9.

What was measured:
[1] = ATG_XTT_Cytotoxicity: Cytotoxicity Assessment in the Attagene TRANS-FACTORIAL HepG2 Assay (AID 2283584);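 as to AC50: XTT signal for cell number as viability in transfected HepG2 cells; cells exposed to compound for 24 h before reading; active means loss of viability signal versus DMSO baseline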
Outline: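 HepG2 cells transiently transfected with GAL4-UAS multiple reporter units, dosed 24 h; cytotoxicity read by XTT as loss of signal versus DMSO baseline.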

[2] = TOX21_p53_BLA_p2_viability: Viability Assessment in the Tox21 HCT-116 p53 Agonism Beta-lactamase Assay, Phase 2 (AID 2283591);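 also: actives lower the ATP signal meaning cytotoxicity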
Outline: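 HCT116 p53-bla cells, 4000/well, dosed after 5 h plating (217-fold dilution of DMSO stocks) and incubated 16 h at 37C. Viability taken as cellular ATP by CellTiter-Glo luminescence after 30 min RT; signal loss marks cytotoxicity.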

[3] = molecular target: Cellular tumor antigen p53 (Homo sapiens) (UniProt P04637); test: TOX21_p53_BLA_p2_ratio: Tox21 HCT-116 p53 Agonism Beta-lactamase Assay, Ratio, Phase 2 (AID 2283592)
Outline: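 First, HCT116 reporter cells settle for 5 h at 37C. Next, DMSO compound solutions are pinned in (217-fold dilution) and left 16 h. Finally, CCF4-AM substrate is loaded 2 h at room temperature and the 460/530 nm ratio read.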

[4] = TOX21_p53_BLA_p3_viability: Viability Assessment in the Tox21 HCT-116 p53 Agonism Beta-lactamase Assay, Phase 3 (AID 2283593);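 also: cells exposed to compound for 16 h before reading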
Outline: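 HCT116 cells, 4000/well, dosed 5 h after plating by pin transfer (217-fold dilution from DMSO stock) and incubated 16 h at 37C, 5% CO2. Viability read as ATP luminescence with CellTiter-Glo after 30 min at room temperature.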

[5] = molecular target: Cellular tumor antigen p53 (Homo sapiens) (UniProt P04637); test: TOX21_p53_BLA_p3_ratio: Tox21 HCT-116 p53 Agonism Beta-lactamase Assay, Ratio, Phase 3 (AID 2283596)
Outline: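 Cells were seeded at 4000/well, rested 5 h at 37C, then dosed with DMSO compound solutions (217-fold dilution) for 16 h. CCF4-AM substrate was loaded for 2 h at room temperature, and the 460/530 nm emission ratio was fitted for gain of signal versus DMSO.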

[6] = TOX21_p53_BLA_p4_viability: Viability Assessment in the Tox21 HCT-116 p53 Agonism Beta-lactamase Assay, Phase 4 (AID 2283597);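 also: hits lower the luminescence signal meaning cytotoxicity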
Outline: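 4000 HCT116 cells per well; 5 h attachment; compounds from DMSO, 217-fold dilution; 16 h at 37C. Then CCF4-AM, 2 h RT, followed by CellTiter-Glo, 30 min RT, luminescence. Decrease = cytotoxicity.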

[7] = TOX21_p53_BLA_p5_viability: Viability Assessment in the Tox21 HCT-116 p53 Agonism Beta-lactamase Assay, Phase 5 (AID 2283600)
Outline: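 Decreased CellTiter-Glo luminescence denotes lost viability. Exposure: 16 h at 37C, 5% CO2, with compounds from DMSO stocks diluted 217-fold in wells of 4000 cells.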

[8] = molecular target: Cellular tumor antigen p53 (Homo sapiens) (UniProt P04637); test: TOX21_p53_BLA_p4_ratio: Tox21 HCT-116 p53 Agonism Beta-lactamase Assay, Ratio, Phase 4 (AID 2283601)
Outline: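 HCT-116 p53 beta-lactamase reporter cells (4000/well) preincubated 5 h, then compound (217-fold dilution of DMSO stock) for 16 h at 37C. CCF4-AM substrate added 2 h at room temperature; 460/530 nm emission ratio fitted upward versus DMSO.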

[9] = molecular target: Cellular tumor antigen p53 (Homo sapiens) (UniProt P04637); test: TOX21_p53_BLA_p5_ratio: Tox21 HCT-116 p53 Agonism Beta-lactamase Assay, Ratio, Phase 5 (AID 2283599)
Outline: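 HCT-116 p53-bla cells (4000/well) plated 5 h, dosed with compound (217-fold DMSO dilution) for 16 h at 37 C; CCF4-AM substrate 2 h at room temperature. Activity is the 460/530 nm emission ratio (405 nm excitation), fitted in gain-of-signal direction versus DMSO.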

Measured: AC50

Cellular tumor antigen p53 (Homo sapiens), sequence (P04637 whole entry, looked up): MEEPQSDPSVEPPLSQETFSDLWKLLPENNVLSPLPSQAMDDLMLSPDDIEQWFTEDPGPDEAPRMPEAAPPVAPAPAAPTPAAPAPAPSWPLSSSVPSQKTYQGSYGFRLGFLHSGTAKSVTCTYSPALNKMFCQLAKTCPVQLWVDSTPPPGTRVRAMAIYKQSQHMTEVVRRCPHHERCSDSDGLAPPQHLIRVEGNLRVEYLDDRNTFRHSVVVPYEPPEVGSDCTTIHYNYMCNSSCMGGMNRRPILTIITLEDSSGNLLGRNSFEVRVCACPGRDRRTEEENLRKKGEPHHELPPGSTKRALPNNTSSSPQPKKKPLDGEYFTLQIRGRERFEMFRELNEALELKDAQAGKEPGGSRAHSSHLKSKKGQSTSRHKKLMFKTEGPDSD

COc1ccccc1NC(=O)c1cc2ccccc2cc1O
active: [3] 14 µM | [8] 36.1 µM
not listed: [9]
inactive: all other assays above

CN(C)c1ccc(C(=C2C=CC(=[N+](C)C)C=C2)c2ccccc2)cc1
inactive: [4] | [5] | [7] | [8]
active: [1] 10.1 µM and 7.71 µM | [3] 9.06 µM and 39.7 µM | [4] 1.15 µM | [5] 15.1 µM | [6] 1.36 µM and 23 µM | [8] 15.8 µM

O=C(NO)c1ccccc1
not listed: [2]
inactive: all other assays above

CC1=CC(=O)c2ccccc2C1=O
active: [4] 35.7 µM and 36.7 µM | [5] 29.7 µM and 41.4 µM | [6] 72.7 µM | [7] 37.9 µM
inactive: [1] | [3] | [6] | [7] | [8]

c1ccc(CNc2ncnc3c2ncn3C2CCCCO2)cc1 (stereo not given)
inactive: [1] | [2] | [4] | [6] | [7]

C=CC(=O)OCC(CO)(COCC(COC(=O)C=C)(COC(=O)C=C)COC(=O)C=C)COC(=O)C=C
active: [1] 29.3 µM | [3] 78.7 µM | [4] 3.91 µM | [6] 3.32 µM | [9] 82.5 µM | [7] 2.74 µM | [8] 65 µM
inactive: [5]

OCC1CCC(CO)CC1 (stereo not given)
not listed: [4] | [5]
inactive: all other assays above

CC(O)COc1ccccc1 (stereo not given)
not listed: [6] | [9]
inactive: all other assays above

CCCCCCOC(=O)c1ccc(O)cc1
active: [1] 149 µM | [3] 67.3 µM | [5] 86 µM | [6] 43.2 µM and 64.2 µM | [8] 67.3 µM and 80 µM
inactive: [3] | [4] | [5] | [7]

O=c1cc(-c2ccccc2)oc2ccc3ccccc3c12
not listed: [2]
inactive: all other assays above

CC(=O)CC(C)C
not listed: [4]
inactive: all other assays above

c1cnc2c(c1)ccc1cccnc12
inactive: [1] | [3] | [4] | [5] | [7] | [8]
active: [3] 38.3 µM | [6] 41.8 µM

NS(=O)(=O)O
not listed: [6]
inactive: all other assays above

O=S(=O)(O)c1ccc2cc(O)ccc2c1
inactive: all assays above

CC(C)(C)C1CCCCC1O (stereo not given)
not listed: [5] | [7]
inactive: all other assays above

Nc1ccc(O)c(C(=O)O)c1
not listed: [2] | [8] | [9]
inactive: all other assays above

CCOCCOCC
inactive: [4] | [5] | [6] | [9] | [7]

CCC(=O)C=Cc1ccc(OC)cc1
not listed: [1] | [2] | [9]
inactive: all other assays above

CCC1CO1 (stereo not given)
inactive: [1] | [3] | [7] | [8]

CC(=O)Nc1ccc(S(N)(=O)=O)cc1
inactive: [1] | [5]

CCC(=O)O
inactive: [1] | [3] | [5] | [9] | [8]

CC1=NN(c2ccccc2)C(=O)C1
not listed: [1] | [2]
inactive: all other assays above

CCCCCCCCCCCC[N+](C)(C)CCCCCCCCCCCC
active: [1] 62.4 µM | [3] 41.4 µM | [4] 50.7 µM | [5] 66.5 µM | [6] 46.1 µM | [7] 37 µM | [8] 32.3 µM

O=C(O)C(=O)O
inactive: [1] | [3] | [5] | [8]

O=C(c1cc(O)c(O)c(O)c1)c1ccc(O)c(O)c1O
active: [3] 59.5 µM and 61.8 µM | [5] 60.9 µM and 84.5 µM | [9] 86.8 µM and 74.6 µM | [8] 79.2 µM and 49.9 µM
inactive: [2] | [4] | [6] | [7]

CCC(C)c1nccnc1OC (stereo not given)
inactive: [1] | [3] | [8]

NCCN
inactive: [1] | [3] | [5] | [7] | [8]

NCc1cccc(CN)c1
not listed: [2] | [4] | [9]
inactive: all other assays above

Cc1ccc(C)c(S(=O)(=O)O)c1
not listed: [2] | [4] | [9]
inactive: all other assays above

CC(C)(C)c1ccc(CCC=O)cc1
not listed: [2] | [6] | [7]
inactive: all other assays above

CC(C)C=O
not listed: [2] | [3] | [5]
inactive: all other assays above
